From PubChem BioAssay (EPA / NIEHS)
Results filed as inconclusive are left out. Calls of active or inactive are those of the source. How the source made its calls: active means hit-call score of the fitted dose curve at least 0.9, where 1 is the maximum; inconclusive means response in the unintended direction; inactive means score below 0.9.

Legend:
[1] = biological target: Androgen receptor (Homo sapiens) (UniProt P10275); test: ATG_AR_TRANS: Attagene TRANS-FACTORIAL HepG2 Assay for human Androgen Receptor (AR) (AID 2282973); conditions: HepG2 Attagene TRANS-FACTORIAL AR reporter transcription
Summary of the method: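 Chimeric nuclear receptor–Gal4 activity was assessed in human HepG2 hepatocytes after 24 h chemical dosing. Induced reporter mRNA was detected via labelled RT-PCR fragments on capillary electrophoresis, and gain of signal was analysed against DMSO.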

[2] = biological target: human Aurora Kinase A - serine/threonine-protein Kinase 6 (AurA), AURKA (gene 6790) (UniProt O14965); test: NVS_ENZ_hAurA: NovaScreen (NVS) Enzymatic Assay for human Aurora Kinase A - serine/threonine-protein Kinase 6 (AurA) (AID 2283142)
Summary of the method: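 Cell-free enzymatic assay with human Aurora A, 1 hour after dosing. Fluorescent substrate turnover detected after electrophoretic mobility shift separation of substrate and product. Screened at 25 uM, actives retested in concentration-response up to 50 uM.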

[3] = biological target: human IkappaB Kinase alpha (IKKa), CHUK (gene 1147) (UniProt O15111); test: NVS_ENZ_hIKKa: NovaScreen (NVS) Enzymatic Assay for human IkappaB Kinase alpha (IKKa) (AID 2283167)
Summary of the method: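 Cell-free recombinant human IKKa with fluorescent substrate, product separated by electrophoretic mobility shift; read 1 hour after dosing. Primary screen duplicate at 25 uM, actives then concentration-response up to 50 uM; loss of signal relative to DMSO.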

[4] = biological target: human NIMA (Never In Mitosis Gene A)-Related Kinase 2 (NEK2), NEK2 (gene 4751) (UniProt P51955); test: NVS_ENZ_hNEK2: NovaScreen (NVS) Enzymatic Assay for human NIMA (Never In Mitosis Gene A)-Related Kinase 2 (NEK2) (AID 2283188)
Summary of the method: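 Cell-free NEK2 enzyme activity after 1 h exposure, read by fluorescence with electrophoretic mobility shift separating substrate and product. Primary screen in duplicate at 25 uM; actives then run as concentration series. Loss of signal versus DMSO scored.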

[5] = biological target: human Phosphatase and Tensin Homolog (PTEN), PTEN (gene 5728) (UniProt P60484); test: NVS_ENZ_hPTEN: NovaScreen (NVS) Enzymatic Assay for human Phosphatase and Tensin Homolog (PTEN) (AID 2283203)
Summary of the method: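 Cell-free recombinant human PTEN with fluorescent substrate; product separated by electrophoretic mobility shift and read by fluorescence 1 h after dosing. Primary screen in duplicate at 25 uM, actives followed in concentration series versus DMSO.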

[6] = biological target: human Raf-1 Proto-Oncogene, serine/threonine Kinase (RAF1), RAF1 (gene 5894) (UniProt P04049); test: NVS_ENZ_hRAF1: NovaScreen (NVS) Enzymatic Assay for human Raf-1 Proto-Oncogene, serine/threonine Kinase (RAF1) (AID 2283216)
Summary of the method: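 Cell-free recombinant kinase with specific fluorescent substrate, product separated by electrophoretic mobility shift; read 1 h after dosing. Primary screen at 25 uM in duplicate; hits then run in concentration-response up to 50 uM, fitted as loss of signal versus DMSO.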

[7] = biological target: rat Monoamine Oxidase, MAO-B, Peripheral (MAOBP), Maob (gene 25750) (UniProt P19643); test: NVS_ENZ_rMAOBP: NovaScreen (NVS) Enzymatic Assay for rat Monoamine Oxidase, MAO-B, Peripheral (MAOBP) (AID 2283242)
[8] = tested on: rat Monoamine Oxidase, MAO-A, Central (MAOAC), gene 29253; test: NVS_ENZ_rMAOAC: NovaScreen (NVS) Enzymatic Assay for rat Monoamine Oxidase, MAO-A, Central (MAOAC) (AID 2283243);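 further: potency refers to inhibition seen as signal drop below DMSO baseline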
Summary of the method: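 Inhibition of rat brain-derived MAO-A was read by scintillation counting after 1.5 h exposure. Compounds screened first at 25 uM in duplicate, then in dose series if active.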

[9] = biological target: rat Corticotropin Releasing Factor Receptor (CRF), Crhr1 (gene 58959) (UniProt P35353); test: NVS_GPCR_rCRF: NovaScreen (NVS) G Protein-Coupled Receptor Assay for rat Corticotropin Releasing Factor Receptor (CRF) (AID 2283300)
Summary of the method: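 Rat cortical membranes used as receptor source in a radioligand competitive displacement binding assay; scintillation read 2 h after dosing. Primary screen run in duplicate at 25 uM; loss of signal versus DMSO baseline indicates binding.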

[10] = biological target: human Epidermal Growth Factor Receptor (EGFR), EGFR (gene 1956) (UniProt P00533); test: NVS_ENZ_hEGFR: NovaScreen (NVS) Enzymatic Assay for human Epidermal Growth Factor Receptor (EGFR) (AID 2283151)
Summary of the method: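 Cell-free kinase assay, fluorescence plus electrophoretic mobility shift separating substrate and product, read 1 hour after dosing; loss of signal vs DMSO. Duplicate screen at 25 uM, then concentration-response to 50 uM.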

[11] = biological target: human Fibroblast Growth Factor Receptor 1 (FGFR1), FGFR1 (gene 2260) (UniProt P11362); test: NVS_ENZ_hFGFR1: NovaScreen (NVS) Enzymatic Assay for human Fibroblast Growth Factor Receptor 1 (FGFR1) (AID 2283159);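 on AC50: hits lower the signal so potencies describe inhibitors of the kinase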
Summary of the method: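 Cell-free recombinant kinase with fluorescent substrate, product separated by electrophoretic mobility shift; read 1 hour after dosing, loss of signal relative to DMSO. Initial screen in duplicate at 25 uM, actives followed in concentration series.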

[12] = biological target: Protein deacetylase HDAC6 (Homo sapiens) (UniProt Q9UBN7); test: NVS_ENZ_hHDAC6: NovaScreen (NVS) Enzymatic Assay for human Histone Deacetylase 6 (HDAC6) (AID 2283164)
Summary of the method: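 Recombinant human HDAC6 with fluorescent substrate, 1 h; product separated from substrate by electrophoretic mobility shift. Primary screen in duplicate at 25 uM; actives retested singly in concentration-response up to 50 uM, fitted relative to DMSO.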

[13] = biological target: human Protein Tyrosine Phosphatase Receptor Type C (PTPRC), PTPRC (gene 5788) (UniProt P08575); test: NVS_ENZ_hPTPRC: NovaScreen (NVS) Enzymatic Assay for human Protein Tyrosine Phosphatase Receptor Type C (PTPRC) (AID 2283212)
Summary of the method: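 Yeast-extracted human PTPRC used in a cell-free colorimetric enzyme activity read-out, 1 h after dosing. Primary screen in duplicate at 25 uM; actives rerun in concentration-response up to 50 uM, DMSO as baseline.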

[14] = biological target: human Matrix Metalloproteinase-1 (MMP1), MMP1 (gene 4312) (UniProt P03956); test: NVS_ENZ_hMMP1: NovaScreen (NVS) Enzymatic Assay for human Matrix Metalloproteinase-1 (MMP1) (AID 2283181)
Summary of the method: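 Human MMP1 enzyme activity measured by fluorescence 1 h after dosing, cell-free, with a specific substrate. Screened in duplicate at 25 uM; hits (e.g. 30% inhibition) run in concentration-response up to 50 uM; loss of signal versus DMSO.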

[15] = biological target: human Caspase 2 (CASP2), CASP2 (gene 835) (UniProt P42575); test: NVS_ENZ_hCASP2: NovaScreen (NVS) Enzymatic Assay for human Caspase 2 (CASP2) (AID 2283135)
Summary of the method: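 E. coli-expressed enzyme in a cell-free protease assay, fluorescence read 1 h after dosing. Compounds at 25 uM in duplicate, with concentration-response up to 50 uM for hits; loss of signal against DMSO baseline.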

[16] = biological target: human p21 Activated Kinase 4 (PAK4), PAK4 (gene 10298) (UniProt O96013); test: NVS_ENZ_hPAK4: NovaScreen (NVS) Enzymatic Assay for human p21 Activated Kinase 4 (PAK4) (AID 2283189)
Summary of the method: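 Cell-free recombinant human PAK4 activity assay; fluorescent substrate and product separated by electrophoretic mobility shift, read 1 h after dosing. Initially tested in duplicate at 25 uM, relative to DMSO baseline.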

[17] = biological target: human Protein Tyrosine Phosphatase Non-receptor Type 2 (PTPN2), PTPN2 (gene 5771) (UniProt P17706); test: NVS_ENZ_hPTPN2: NovaScreen (NVS) Enzymatic Assay for human Protein Tyrosine Phosphatase Non-receptor Type 2 (PTPN2) (AID 2283207)
Summary of the method: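 Cell-free recombinant enzyme with fluorescent substrate, product separated by electrophoretic mobility shift; read 1 h after dosing. Primary screen single concentration (25 uM) in duplicate; actives followed in concentration series; loss of signal versus DMSO.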

[18] = biological target: rat Monoamine Oxidase, MAO-B, Central (MAOBC), Maob (gene 25750) (UniProt P19643); test: NVS_ENZ_rMAOBC: NovaScreen (NVS) Enzymatic Assay for rat Monoamine Oxidase, MAO-B, Central (MAOBC) (AID 2283238)
Summary of the method: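 MAO-B activity in rat brain tissue preparation, cell-free, measured radiometrically by scintillation counting 1.17 h after dosing. Screened in duplicate at 25 uM; actives then in concentration-response up to 50 uM. Loss of signal versus DMSO scored.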

[19] = biological target: human Acetylcholinesterase (AChE), ACHE (gene 43) (UniProt P22303); test: NVS_ENZ_hAChE: NovaScreen (NVS) Enzymatic Assay for human Acetylcholinesterase (AChE) (AID 2283129)
Summary of the method: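 Cell-free colorimetric enzyme-activity assay; compounds read 0.33 hour after dosing, loss of signal vs DMSO baseline. Primary screen in duplicate at 25 uM single concentration, with active compounds retested in concentration series.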

[20] = biological target: rat Oxytocin Receptor (OXT), Oxtr (gene 25342) (UniProt P70536); test: NVS_GPCR_rOXT: NovaScreen (NVS) G Protein-Coupled Receptor Assay for rat Oxytocin Receptor (OXT) (AID 2283330)
Summary of the method: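 Radioligand displacement on rat uterine membranes, 1 h incubation, filter-based scintillation counting. Chemicals were screened in duplicate at 25 uM, and those passing threshold were retested in concentration-response up to 50 uM. Loss of binding was fitted versus DMSO.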

[21] = read-out: xenobiotic metabolism (CYP2C9), CYP2C9 (gene 1559); test: CLD_CYP2C9_6hr: CellzDirect (CLD) Gene Expression Assay for xenobiotic metabolism (CYP2C9) at 6 hours (AID 2283664)
Summary of the method: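 Primary human hepatocytes dosed daily with test chemicals at multiple concentrations; harvested at 6 h. CYP2C9 mRNA induction measured by qNPA chemiluminescence. Gain of signal fitted against 0.2% DMSO vehicle; cytotoxicity annotated from phase-contrast morphology.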

Measured: AC50

Androgen receptor (Homo sapiens), sequence (P10275 whole entry, looked up, the tested form may be a part): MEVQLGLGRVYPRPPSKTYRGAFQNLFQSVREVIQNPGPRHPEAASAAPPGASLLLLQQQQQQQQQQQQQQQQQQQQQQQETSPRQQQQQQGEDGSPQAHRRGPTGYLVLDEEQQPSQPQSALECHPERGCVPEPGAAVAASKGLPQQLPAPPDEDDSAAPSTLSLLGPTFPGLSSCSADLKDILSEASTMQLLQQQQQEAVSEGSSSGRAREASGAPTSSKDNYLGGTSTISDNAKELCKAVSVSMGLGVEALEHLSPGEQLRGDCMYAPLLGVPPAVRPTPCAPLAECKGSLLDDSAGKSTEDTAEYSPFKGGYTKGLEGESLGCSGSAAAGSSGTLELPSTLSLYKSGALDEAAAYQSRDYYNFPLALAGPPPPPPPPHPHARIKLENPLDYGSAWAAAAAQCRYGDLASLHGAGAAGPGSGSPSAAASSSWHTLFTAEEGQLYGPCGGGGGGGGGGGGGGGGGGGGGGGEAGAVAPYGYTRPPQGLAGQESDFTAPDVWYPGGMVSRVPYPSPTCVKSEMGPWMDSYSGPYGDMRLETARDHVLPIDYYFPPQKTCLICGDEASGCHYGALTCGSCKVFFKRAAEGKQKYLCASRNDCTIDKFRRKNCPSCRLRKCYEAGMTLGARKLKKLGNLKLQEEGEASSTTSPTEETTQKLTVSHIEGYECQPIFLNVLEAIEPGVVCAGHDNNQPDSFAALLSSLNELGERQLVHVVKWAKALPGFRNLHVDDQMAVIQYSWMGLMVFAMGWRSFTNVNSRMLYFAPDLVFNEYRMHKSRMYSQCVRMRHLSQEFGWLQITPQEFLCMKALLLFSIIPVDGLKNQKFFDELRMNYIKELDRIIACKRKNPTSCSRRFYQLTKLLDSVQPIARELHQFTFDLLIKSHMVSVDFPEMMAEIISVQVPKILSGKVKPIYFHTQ
human Phosphatase and Tensin Homolog (PTEN), PTEN (gene 5728), sequence (P60484 whole entry, looked up): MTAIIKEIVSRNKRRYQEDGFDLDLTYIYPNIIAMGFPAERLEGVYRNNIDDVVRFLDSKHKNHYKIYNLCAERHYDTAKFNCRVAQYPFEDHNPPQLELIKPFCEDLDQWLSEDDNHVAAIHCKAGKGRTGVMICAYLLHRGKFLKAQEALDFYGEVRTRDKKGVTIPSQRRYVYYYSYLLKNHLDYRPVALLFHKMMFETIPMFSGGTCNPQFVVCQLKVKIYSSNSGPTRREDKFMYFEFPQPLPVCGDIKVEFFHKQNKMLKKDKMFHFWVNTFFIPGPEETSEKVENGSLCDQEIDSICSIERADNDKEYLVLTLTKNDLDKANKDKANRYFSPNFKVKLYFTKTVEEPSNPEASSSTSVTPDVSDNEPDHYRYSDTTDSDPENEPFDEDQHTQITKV
human Protein Tyrosine Phosphatase Receptor Type C (PTPRC), PTPRC (gene 5788), sequence (P08575 whole entry, looked up): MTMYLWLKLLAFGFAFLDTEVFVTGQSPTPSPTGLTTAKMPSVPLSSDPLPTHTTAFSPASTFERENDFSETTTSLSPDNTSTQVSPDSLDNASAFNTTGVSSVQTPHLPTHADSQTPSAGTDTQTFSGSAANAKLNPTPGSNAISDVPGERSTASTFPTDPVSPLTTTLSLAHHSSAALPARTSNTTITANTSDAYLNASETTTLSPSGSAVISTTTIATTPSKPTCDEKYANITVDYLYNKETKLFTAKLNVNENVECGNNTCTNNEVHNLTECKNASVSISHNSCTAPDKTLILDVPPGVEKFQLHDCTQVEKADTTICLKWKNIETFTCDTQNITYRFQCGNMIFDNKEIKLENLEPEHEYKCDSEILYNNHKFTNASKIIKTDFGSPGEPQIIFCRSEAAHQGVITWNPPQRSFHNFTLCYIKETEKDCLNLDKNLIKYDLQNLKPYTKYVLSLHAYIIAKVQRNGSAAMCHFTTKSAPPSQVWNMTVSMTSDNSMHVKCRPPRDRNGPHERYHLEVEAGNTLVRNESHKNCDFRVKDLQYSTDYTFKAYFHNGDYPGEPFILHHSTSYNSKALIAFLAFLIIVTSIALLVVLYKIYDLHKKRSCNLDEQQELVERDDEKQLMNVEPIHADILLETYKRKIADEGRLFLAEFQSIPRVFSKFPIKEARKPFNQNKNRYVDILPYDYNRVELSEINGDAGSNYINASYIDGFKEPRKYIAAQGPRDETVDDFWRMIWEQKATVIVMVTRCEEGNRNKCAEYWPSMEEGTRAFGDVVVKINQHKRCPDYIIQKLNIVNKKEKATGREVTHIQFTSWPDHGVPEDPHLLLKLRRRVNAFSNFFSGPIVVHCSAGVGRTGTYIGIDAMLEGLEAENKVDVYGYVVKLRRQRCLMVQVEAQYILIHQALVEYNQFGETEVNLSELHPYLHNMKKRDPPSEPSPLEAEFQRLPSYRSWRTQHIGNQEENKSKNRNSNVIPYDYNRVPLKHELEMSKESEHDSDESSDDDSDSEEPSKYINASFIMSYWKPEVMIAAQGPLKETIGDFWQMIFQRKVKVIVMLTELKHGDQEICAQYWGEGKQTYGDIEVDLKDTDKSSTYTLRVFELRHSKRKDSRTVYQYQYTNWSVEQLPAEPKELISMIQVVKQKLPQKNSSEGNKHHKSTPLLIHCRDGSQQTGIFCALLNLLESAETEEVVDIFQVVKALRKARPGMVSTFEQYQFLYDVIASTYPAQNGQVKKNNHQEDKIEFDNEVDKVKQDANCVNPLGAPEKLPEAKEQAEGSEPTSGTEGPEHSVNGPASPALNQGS
human Aurora Kinase A - serine/threonine-protein Kinase 6 (AurA), AURKA (gene 6790), sequence (O14965 whole entry, looked up): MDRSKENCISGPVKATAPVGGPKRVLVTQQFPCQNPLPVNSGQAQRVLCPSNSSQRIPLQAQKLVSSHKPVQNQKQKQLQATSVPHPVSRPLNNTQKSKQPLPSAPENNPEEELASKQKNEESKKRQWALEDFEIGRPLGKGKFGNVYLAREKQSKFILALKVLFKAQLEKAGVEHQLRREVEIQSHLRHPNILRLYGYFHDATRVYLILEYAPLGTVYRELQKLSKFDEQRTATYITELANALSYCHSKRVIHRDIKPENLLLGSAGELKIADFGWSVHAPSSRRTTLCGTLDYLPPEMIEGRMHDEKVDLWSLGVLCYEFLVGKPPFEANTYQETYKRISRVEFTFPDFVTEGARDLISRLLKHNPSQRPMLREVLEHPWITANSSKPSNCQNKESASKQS
rat Monoamine Oxidase, MAO-B, Peripheral (MAOBP), Maob (gene 25750), sequence (P19643 whole entry, looked up): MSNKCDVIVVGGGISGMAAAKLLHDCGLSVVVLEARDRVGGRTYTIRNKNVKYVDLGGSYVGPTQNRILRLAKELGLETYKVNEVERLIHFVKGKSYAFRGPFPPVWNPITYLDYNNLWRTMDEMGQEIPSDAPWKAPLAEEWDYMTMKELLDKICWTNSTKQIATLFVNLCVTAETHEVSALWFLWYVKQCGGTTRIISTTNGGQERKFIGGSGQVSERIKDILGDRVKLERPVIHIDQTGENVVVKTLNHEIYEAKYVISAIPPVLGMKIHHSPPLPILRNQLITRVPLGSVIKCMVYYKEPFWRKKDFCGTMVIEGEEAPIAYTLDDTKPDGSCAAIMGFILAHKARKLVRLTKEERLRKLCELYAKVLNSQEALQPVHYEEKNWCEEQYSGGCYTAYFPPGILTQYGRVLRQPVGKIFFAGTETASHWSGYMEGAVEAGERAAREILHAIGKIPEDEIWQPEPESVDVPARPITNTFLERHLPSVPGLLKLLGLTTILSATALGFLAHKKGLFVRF
human Raf-1 Proto-Oncogene, serine/threonine Kinase (RAF1), RAF1 (gene 5894), sequence (P04049 whole entry, looked up): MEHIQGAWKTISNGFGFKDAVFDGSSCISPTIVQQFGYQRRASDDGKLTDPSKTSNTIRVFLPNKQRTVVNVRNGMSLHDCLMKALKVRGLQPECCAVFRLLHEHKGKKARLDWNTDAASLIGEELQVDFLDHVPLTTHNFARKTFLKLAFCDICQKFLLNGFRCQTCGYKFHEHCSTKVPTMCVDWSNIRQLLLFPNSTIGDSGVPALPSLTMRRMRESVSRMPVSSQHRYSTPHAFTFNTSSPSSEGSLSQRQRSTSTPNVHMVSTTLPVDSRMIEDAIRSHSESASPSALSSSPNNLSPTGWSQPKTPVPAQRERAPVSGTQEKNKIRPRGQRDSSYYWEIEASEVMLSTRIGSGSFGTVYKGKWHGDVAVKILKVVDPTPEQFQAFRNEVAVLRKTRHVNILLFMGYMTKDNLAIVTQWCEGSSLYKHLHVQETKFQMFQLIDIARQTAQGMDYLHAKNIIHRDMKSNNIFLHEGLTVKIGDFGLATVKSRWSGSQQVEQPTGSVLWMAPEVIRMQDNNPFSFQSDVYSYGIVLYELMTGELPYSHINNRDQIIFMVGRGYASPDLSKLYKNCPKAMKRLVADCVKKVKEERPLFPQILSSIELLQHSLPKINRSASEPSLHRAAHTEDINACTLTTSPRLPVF
human IkappaB Kinase alpha (IKKa), CHUK (gene 1147), sequence (O15111 whole entry, looked up): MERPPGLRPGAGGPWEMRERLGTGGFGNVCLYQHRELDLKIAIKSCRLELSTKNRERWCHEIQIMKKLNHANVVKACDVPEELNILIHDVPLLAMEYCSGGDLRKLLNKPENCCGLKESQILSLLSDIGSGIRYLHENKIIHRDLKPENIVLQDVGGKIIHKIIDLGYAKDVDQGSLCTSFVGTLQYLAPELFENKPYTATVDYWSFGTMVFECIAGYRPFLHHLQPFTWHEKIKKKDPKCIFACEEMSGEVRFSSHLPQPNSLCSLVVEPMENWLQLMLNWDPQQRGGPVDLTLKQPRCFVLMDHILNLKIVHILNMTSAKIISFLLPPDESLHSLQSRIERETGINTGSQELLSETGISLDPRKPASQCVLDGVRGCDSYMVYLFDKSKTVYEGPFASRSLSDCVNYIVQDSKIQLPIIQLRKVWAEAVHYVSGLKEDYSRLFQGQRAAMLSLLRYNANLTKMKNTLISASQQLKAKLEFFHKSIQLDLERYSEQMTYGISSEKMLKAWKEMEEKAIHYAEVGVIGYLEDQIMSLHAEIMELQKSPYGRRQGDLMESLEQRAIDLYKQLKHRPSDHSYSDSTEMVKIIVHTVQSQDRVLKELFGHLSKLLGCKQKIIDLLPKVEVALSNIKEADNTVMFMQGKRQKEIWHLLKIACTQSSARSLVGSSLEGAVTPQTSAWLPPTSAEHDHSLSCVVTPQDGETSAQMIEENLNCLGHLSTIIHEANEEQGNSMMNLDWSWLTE

CN(C)c1ccc(N=NS(=O)(=O)O)cc1
inactive: [1] | [2] | [3] | [4] | [5] | [6] | [8] | [9]
active: [7] 23.8 µM

N#C[C@@H]1CC(F)(F)CN1C(=O)CNC1CC2CCC(C1)N2c1ncccn1 (some centres undefined)
inactive: [1] | [10]

Nc1cccc2c(N)cccc12
active: [13] 5.35 µM | [8] 25 µM
inactive: [1] | [11] | [12]

CCCCCC(=O)O
inactive: [1] | [14]

Cc1cccc([N+](=O)[O-])c1C
inactive: [1] | [15] | [13]

CCCCCCCCCCCCc1ccccc1S(=O)(=O)O
inactive: [1]
active: [2] 9.88 µM | [10] 12.6 µM | [11] 9.42 µM | [3] 31.7 µM | [16] 18.1 µM | [5] 13.5 µM | [17] 19.9 µM | [13] 5.18 µM | [6] 26 µM

Oc1ccc2ccccc2c1
inactive: [1]
active: [2] 36.6 µM | [18] 14.4 µM | [7] 13.3 µM | [8] 10.2 µM

C=C1CC[C@H]2O[C@]2(C)CC[C@@H]2[C@@H]1CC2(C)C
inactive: [1] | [5]

O=C(O)c1ccccc1C(=O)OCc1ccccc1
inactive: [1] | [15]

CCCN(CCC)C(=O)SCC
inactive: [1] | [19] | [20] | [21]
